# RmlCD inh mix – mixture blocks RmlC and RmlD coupled enzyme activity. hit rate 0.39% among 110,000. inhibition, % at 5.5 µM. RmlC/RmlD coupled enzyme inhibition, 384-well mixture HTS; in the data active means inhibition above about 30%, passing the limit was not always enough
# HIV RNase H inh – inhibitors of HIV-1 reverse transcriptase RNase H. P04585. RT-RNase H RNA/DNA duplex cleavage, fluorescence. inhibition, % at 10 µM. hit rate 1.9% among 65,000. AID 565; in the data active means inhibition above about 50%
# RmlCD fluor art – RmlC/RmlD fluorescence artifact, counter-screen; calls only; RmlC/RmlD assay fluorescence artifact counter-screen; hit rate 96% among 360; shares compounds with RmlCD inh mix; call rule not given here;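 further: compound alone with no enzyme and no substrates present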
# * hit, by the source's call; x = not tested or not shown; + = active, no number. This excerpt belongs to a sample that is enriched for hits.
SMILES,RmlCD inh mix,HIV RNase H inh,RmlCD fluor art
CCOc1ccc(Nc2oc(-c3ccco3)nc2C#N)cc1,-14.8,-8.5,x
CC(C)OCCCn1c(=NC(=O)c2ccncc2)c(C#N)cc2c(=O)n3ccccc3nc21,115.0*,-2.4,+
CC(=O)C1=C(N2CCCCC2)CCC1=O,5.1,-1.2,x
CCOc1cccc2cc(-c3csc(NC(=O)CCC(=O)N4CCC(C)CC4)n3)c(=O)oc12,+,x,+
CCc1cc2c(=O)c(-c3nc4ccccc4n3C)c(C)oc2c(CN(CC)CC)c1O,13.4,x,x
Cc1ccc(C)c(N=C2NC(=O)CS2)c1,-0.9,-13.7,x
CCOCC(=O)Nc1cc(-c2cn3cccnc3n2)ccc1C,107.3*,-14.8,+
CN(C(=O)C1CCOC1)c1nnc(-c2ccncc2)s1 (stereo unspecified),48.1*,-3.9,+
COCC(=O)Nc1ccc(-c2cn3cccnc3n2)cc1,95.7*,-14.1,+
C=CCn1c(=O)c(C#N)cc2c(=O)n3ccccc3nc21,57.8*,-12.8,+
COc1ccc(OC)c(C(=O)N2CCC(C(=O)c3ccc(F)cc3)CC2)c1,5.5,x,x
O=C(CSc1ncn[nH]1)Nc1ccc(S(=O)(=O)N2CCCC2)cc1,5.1,x,x
CCN(CC)CC(=O)Nc1ccc(-c2nc3cc(NC(=O)CN(CC)CC)ccc3o2)cc1,-27.4,2.7,x
Cc1noc(C)c1C(=O)OCC(=O)NCCC1=CCCCC1,-17.4,3.2,x
Nc1ccc(-c2nc3c(Cl)cc(N)cc3[nH]2)cc1,49.8*,2.0,+
COC(=O)Cc1c(C)c2ccc(OCC(=O)N(C)C)cc2oc1=O,30.6*,x,+
S=C1NCCOCCOCCOCCOCCNC(=S)NCCOCCOCCOCCOCCN1,6.2,x,x
COc1ccc2nc(-c3ccc(N)cc3)[nH]c2c1,24.2,x,x
O=C(c1cccc(Cl)c1)N1CCC(=O)N(C(CO)Cc2ccccc2)CC1 (stereo unspecified),-31.3,x,x
CC1=C(C(=O)Nc2ccc(Cl)cc2)C(c2ccncc2)C(C#N)=C(SCC(N)=O)N1 (stereo unspecified),-10.0,x,x
CN(C(=O)C1CCCO1)c1nnc(-c2ccncc2)s1 (stereo unspecified),160.9*,-0.9,+
CCOC(=O)n1c(=O)n(Cc2c(Cl)cccc2Cl)c2ccccc21,-11.7,x,x
Cc1oc2c(CN3CCCC3)c(O)ccc2c(=O)c1Oc1ccccc1Br,63.7*,-2.6,+
O=C(CN(CC1CCCO1)C(=O)CNS(=O)(=O)c1ccc(Cl)cc1)NCC1CCCO1 (stereo unspecified),-10.6,x,x
N#Cc1nc(-c2cccs2)oc1NCC1CCCO1 (stereo unspecified),107.4*,-6.6,+
SMILES,RmlCD inh mix,HIV RNase H inh,RmlCD fluor art
CC1(C(=O)NCc2ccccn2)C=CCN1C(=O)c1ccccc1 (stereo unspecified),-35.6,x,x
N#CC1(C#N)COC23CCCCC2C1(C#N)C(=N)O3 (stereo unspecified),106.7*,x,+
Cc1ccc(CN2CC(C(=O)Nc3ccc4c(C)cc(=O)oc4c3)CC2=O)cc1 (stereo unspecified),30.3,0.7,+
COc1ccc(-c2nnc(-c3cc4ccccc4oc3=O)o2)cc1,-2.4,x,x
Cn1c(N)c(C(=O)CNC2CCCCC2)c(=O)n(C)c1=O,2.9,x,x
Cn1c(/C=N/c2nc3ccccc3[nH]2)nc2ccccc21,11.8,2.7,x
COc1cccc(-c2nnc3sc(C4CCCCC4)nn23)c1,6.3,-64.3,x
CCCCCCn1c(SCC(=O)Nc2cc(C)on2)nc2ccccc2c1=O,4.5,47.2,x
Cc1cc(C(=O)NCCCn2ccnc2)cs1,-11.2,-5.1,x
CN1CCN(Cc2oc(CO)cc(=O)c2O)CC1,-13.6,x,x
CCOc1ccccc1NC(=O)N1CCC(NC(=O)c2ccccc2C)CC1,-15.5,1.0,x
NC(=O)c1ccc2c(=O)n3c(-c4cccs4)csc3nc2c1,13.1,x,x
CCOc1ccc(CCNC(=O)CN2CCN(Cc3ccccc3C)C2=O)cc1OCC,7.8,-9.8,x
CCCOc1ccc2c(C)c(CC(=O)OC)c(=O)oc2c1,-8.5,-10.2,x
Cc1nn(-c2ccccc2)c2sc(C(=O)OCC(=O)N3CCCCC3)cc12,7.1,-10.1,x
O=C(CN1CCCC1)Nc1ccc(-c2nc3cc(NC(=O)CN4CCCC4)ccc3o2)cc1,46.1*,23.1,+
Cc1c(C)c2cc(Cl)c(O)c(CN(C)C)c2oc1=O,63.0*,-7.1,+
CCc1cc(=O)oc2c(CN3CCN(C)CC3)c(O)c(Cl)cc12,125.9*,-2.1,+
CCOC(=O)C1(S(=O)(=O)c2ccc(Cl)cc2)CCN(Cc2ccc(C)cc2)CC1,2.1,x,x
COC(=O)c1ccc(=O)n(Cc2ccc3c(c2)OCO3)c1,-16.6,-11.2,x
COc1ccccc1CNC(=O)c1nn(-c2ccc(C)cc2)c(=O)c2c1c1ccccc1n2C,-21.1,x,x
COCCCNC(=O)c1ccc2nc3ccccc3c(=O)n2c1,34.0*,-4.9,+
COc1ccccc1OCC(=O)Nc1sc2c(c1C(=O)NCC1CCCO1)CCC2 (stereo unspecified),4.4,x,x
CCC(C)(C)c1nnc(NC(=O)c2ccc([N+](=O)[O-])cc2)s1,-8.8,x,x
Cc1ccc(S(=O)(=O)N2CCC(=O)N(CCOCc3ccc(F)cc3)CC2)cc1,5.0,x,x
COc1ccc(CNC(=O)c2sc(=S)n(-c3ccc(OC)cc3)c2N)cc1,8.7,x,x
